# Measurements published in the supplement of paper PMC8728848.
# Shown is part of a subset that was picked to be rich in the strongest signals.
# B1: DC-ASGPR-short (Homo sapiens) (protein)
# chain: MTRTYENFQYLENKVKVQGFKNGPLPLQSLLQRLRSGPCHLLLSLGLGLLLLVIICVVGFQNSKFQRDLVTLRTDFSNFTSNTVAEIQALTSQGSSLEETIASLKAEVEGFKQERQAVHSEMLLRVQQLVQDLKKLTCQVATLNNNASTEGTCCPVNWVEHQDSCYWFSHSGMSWAEAEKYCQLKNAHLVVINSREEQNFVQKYLGSAYTWMGLSDPEGAWKWVDGTDYATGFQNWKPGQPDDWQGHGLGGGEDCAHFHPDGRWNDDVCQRPYHWVCEAGLGQTSQESH
# Legend:
# Assay in all cases: glycan array binding signal (z-score within array); higher = stronger binding
# Conditions in all cases: glycan notation: IUPAC condensed, linker removed
# [1] = target: Fuc(a1-2)Gal(b1-4)GlcNAc(b1-6)GalNAc
# Outline: (§1)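 Glycan array binding is given as a within-array Z-score, which can be read as non-binding when negative. The arrays, 3228 of them, came from the Consortium for Functional Glycomics database and were retained only where the protein sequence was available. Z-scores were averaged across arrays of the same protein sequence at different concentrations or buffers and across linkers.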
# [2] = target: Fuc(a1-2)Gal(b1-4)[Fuc(a1-3)]GlcNAc(b1-2)[Fuc(a1-2)Gal(b1-4)[Fuc(a1-3)]GlcNAc(b1-4)]Man(a1-3)[Fuc(a1-2)Gal(b1-4)[Fuc(a1-3)]GlcNAc(b1-2)Man(a1-6)]Man(b1-4)GlcNAc(b1-4)GlcNAc
# Outline: as §1
# [3] = target: Fuc(a1-2)[Gal(a1-3)]Gal(b1-4)GlcNAc(b1-3)[Fuc(a1-2)[Gal(a1-3)]Gal(b1-4)GlcNAc(b1-6)]GalNAc
# Outline: as §1
# [4] = target: Fuc(a1-2)[Gal(a1-4)]Gal(b1-4)GlcNAc
# Outline: as §1
# [5] = target: Fuc(a1-2)[GalNAc(a1-3)]Gal
# Outline: as §1
# [6] = target: Fuc(a1-2)[GalNAc(a1-3)]Gal(b1-3)GalNAc(a1-3)[Fuc(a1-2)]Gal(b1-4)GlcNAc
# Outline: as §1
# [7] = target: Fuc(a1-2)[GalNAc(a1-3)]Gal(b1-4)GlcNAc(b1-3)Gal(b1-4)GlcNAc
# Outline: as §1
# [8] = target: Fuc(a1-2)[GalNAc(a1-4)]Gal(b1-4)GlcNAc
# Outline: as §1
# [9] = target: Fuc(a1-2)[GalNAc(b1-3)]Gal
# Outline: as §1
# [10] = target: Fuc(a1-3)[Gal(b1-4)]GlcNAc
# Outline: as §1
# [11] = target: Fuc(a1-3)[Gal(b1-4)]GlcNAc(b1-3)Gal(b1-3)[Fuc(a1-4)]GlcNAc
# Outline: as §1
# [12] = target: Fuc(a1-3)[GalNAc(b1-4)]GlcNAc
# Outline: as §1
# Gal(b1-3)GalNAc(b1-3)Gal = target: Gal(b1-3)GalNAc(b1-3)Gal
# Outline: as §1
# [13] = target: Gal(b1-3)[Fuc(a1-4)]GlcNAc
# Outline: as §1
# [14] = target: Gal(b1-3)[Fuc(a1-4)]GlcNAc(b1-2)Man
# Outline: as §1
# [15] = target: Gal(b1-4)GlcNAc(b1-2)[Gal(b1-4)GlcNAc(b1-6)]Man(a1-6)[GlcNAc(b1-4)][Gal(b1-4)GlcNAc(b1-2)Man(a1-3)]Man(b1-4)GlcNAc(b1-4)GlcNAc
# Outline: as §1
# [16] = target: Gal(b1-4)GlcNAc(b1-3)Gal(b1-4)GlcNAc(b1-2)Man(a1-3)[Gal(b1-4)GlcNAc(b1-3)Gal(b1-4)GlcNAc(b1-2)Man(a1-6)]Man(b1-4)GlcNAc(b1-4)GlcNAc
# Outline: as §1
# [17] = target: Gal(b1-4)GlcNAc(b1-3)Gal(b1-4)GlcNAc(b1-3)Gal(b1-4)GlcNAc(b1-2)Man(a1-3)[Gal(b1-4)GlcNAc(b1-3)Gal(b1-4)GlcNAc(b1-3)Gal(b1-4)GlcNAc(b1-2)Man(a1-6)]Man(b1-4)GlcNAc(b1-4)GlcNAc
# Outline: as §1
# [18] = target: Gal(b1-4)GlcNAc(b1-3)Gal(b1-4)GlcNAc(b1-3)Gal(b1-4)GlcNAc(b1-2)[Gal(b1-4)GlcNAc(b1-3)Gal(b1-4)GlcNAc(b1-3)Gal(b1-4)GlcNAc(b1-6)]Man(a1-6)[Gal(b1-4)GlcNAc(b1-3)Gal(b1-4)GlcNAc(b1-3)Gal(b1-4)GlcNAc(b1-2)Man(a1-3)]Man(b1-4)GlcNAc(b1-4)[Fuc(a1-6)]GlcNAc
# Outline: as §1
# [19] = target: Gal(b1-4)GlcNAc(b1-6)GalNAc
# Outline: as §1
# Gal3S(b1-4)GlcNAc = target: Gal3S(b1-4)GlcNAc
# Outline: as §1
# [20] = target: GalNAc(b1-3)Gal(a1-4)Gal(b1-4)GlcNAc
# Outline: as §1
# GalNAc(b1-4)GlcNAc = target: GalNAc(b1-4)GlcNAc
# Outline: as §1
# [21] = target: GalNAc(b1-4)GlcNAc(b1-3)GalNAc(b1-4)GlcNAc
# Outline: as §1
# GalNAc(b1-4)GlcNAc6S = target: GalNAc(b1-4)GlcNAc6S
# Outline: as §1
# [22] = target: GalNAc3S(b1-4)[Fuc(a1-3)]GlcNAc
# Outline: as §1
# GlcA(b1-3)GlcNAc = target: GlcA(b1-3)GlcNAc
# Outline: as §1
# [23] = target: GlcNAc(a1-4)Gal(b1-4)GlcNAc
# Outline: as §1
# [24] = target: GlcNAc(a1-4)Gal(b1-4)GlcNAc(b1-3)Gal(b1-4)[Fuc(a1-3)]GlcNAc(b1-3)Gal(b1-4)[Fuc(a1-3)]GlcNAc
# Outline: as §1
# [25] = target: GlcNAc(b1-3)Gal(b1-4)GlcNAc(b1-3)[GlcNAc(b1-3)Gal(b1-4)GlcNAc(b1-3)]GalNAc
# Outline: as §1
binder,measurement,setting,value
B1,glycan array binding signal (z-score),[1],4.65
same,glycan array binding signal (z-score),[2],-0.192
same,glycan array binding signal (z-score),[3],-0.17
same,glycan array binding signal (z-score),[4],-0.263
same,glycan array binding signal (z-score),[5],0.967
same,glycan array binding signal (z-score),[6],1.27
same,glycan array binding signal (z-score),[7],0.335
same,glycan array binding signal (z-score),[8],3.1
same,glycan array binding signal (z-score),[9],4.03
same,glycan array binding signal (z-score),[10],-0.28
same,glycan array binding signal (z-score),[11],-0.284
same,glycan array binding signal (z-score),[12],3.04
same,glycan array binding signal (z-score),Gal(b1-3)GalNAc(b1-3)Gal,-0.217
same,glycan array binding signal (z-score),[13],-0.264
same,glycan array binding signal (z-score),[14],-0.106
same,glycan array binding signal (z-score),[15],-0.282
same,glycan array binding signal (z-score),[16],-0.244
same,glycan array binding signal (z-score),[17],-0.221
same,glycan array binding signal (z-score),[18],-0.198
same,glycan array binding signal (z-score),[19],3.52
same,glycan array binding signal (z-score),Gal3S(b1-4)GlcNAc,-0.271
same,glycan array binding signal (z-score),[20],6.36
same,glycan array binding signal (z-score),GalNAc(b1-4)GlcNAc,4.38
same,glycan array binding signal (z-score),[21],4.52
same,glycan array binding signal (z-score),GalNAc(b1-4)GlcNAc6S,4.1
same,glycan array binding signal (z-score),[22],-0.256
same,glycan array binding signal (z-score),GlcA(b1-3)GlcNAc,-0.28
same,glycan array binding signal (z-score),[23],-0.273
same,glycan array binding signal (z-score),[24],-0.266
same,glycan array binding signal (z-score),[25],-0.295
